# Assay results reported in PubChem BioAssay (NCI).
# The panel holds about 79,000 compounds, 15% with a hit somewhere; the sample as a whole holds those more often. Values without a mark were called inactive. Active and inactive are the calls of the source. Rule as the data show it: active = growth inhibition above about 70%; inactive = the rest.
# Assay: NCI Yeast Anticancer Drug Screen. Data for the rad50 strain (AID 155);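 also: 0% = growth of vehicle-only cultures of the same strain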
# Settings: S. cerevisiae rad50 strain growth inhibition; at 5.0 µM (retest, dose inferred, filed as 0.5); hits give high values
# Protocol: Growth inhibition of yeast strains with defined genetic alterations is measured as a screen for potential anti-cancer activity. Selected strains with alterations in DNA damage repair or cell cycle control were exposed to compounds and growth inhibition was measured relative to vehicle treated controls. The strain used in this assay is rad50
row,SMILES,growth inhibition
1,Oc1c(Cl)c(Cl)cc(Cl)c1Cl,8%
2,CC(=O)OCC12CC(O)C(C)=CC1OC1C(O)C(OC(C)=O)C2(C)C12CO2 (stereo unspecified),8%
3,O=C(CC(=O)c1ccccc1)c1ccccc1.O=C(CC(=O)c1ccccc1)c1ccccc1.O=C(CC(=O)c1ccccc1)c1ccccc1.[Al],2%
4,S=C=NCCc1ccccc1,-12%
5,O=P(CCP(=O)(c1ccccc1)c1ccccc1)(c1ccccc1)c1ccccc1.[Cl][Sn]([Cl])([c]1ccccc1)[c]1ccccc1,82% (active)
6,Oc1c(Cl)cc(Cl)cc1Cl.[Cu+2],6%
7,N#CS.[Ag],11%
8,C1CC[N-]CC1.C1CC[N-]CC1.N#C[S-].N#C[S-].[Cd],33%
9,Cc1cccc(C)c1N=C(N)N[N+](=O)[O-],45%
10,CC(=O)NC1C(O[C@H]2CC[C@@]3(C)C(CC[C@]4(C)C3CC=C3C5CC(C)(C)CC[C@]5(C(=O)O)CCC34C)C2(C)C)OC(CO)C(O)C1O (stereo partly specified),42%

# Same assay, conditions: S. cerevisiae rad50 strain growth inhibition; at 50.0 µM (retest, dose inferred, filed as 5.0); hits give high values
row,SMILES,growth inhibition
1,Oc1c(Cl)c(Cl)cc(Cl)c1Cl,90% (active)
2,CC(=O)OCC12CC(O)C(C)=CC1OC1C(O)C(OC(C)=O)C2(C)C12CO2 (stereo unspecified),33%
3,O=C(CC(=O)c1ccccc1)c1ccccc1.O=C(CC(=O)c1ccccc1)c1ccccc1.O=C(CC(=O)c1ccccc1)c1ccccc1.[Al],-3%
4,S=C=NCCc1ccccc1,21%
5,O=P(CCP(=O)(c1ccccc1)c1ccccc1)(c1ccccc1)c1ccccc1.[Cl][Sn]([Cl])([c]1ccccc1)[c]1ccccc1,97% (active)
6,Oc1c(Cl)cc(Cl)cc1Cl.[Cu+2],95% (active)
7,N#CS.[Ag],97% (active)
8,C1CC[N-]CC1.C1CC[N-]CC1.N#C[S-].N#C[S-].[Cd],86% (active)
9,Cc1cccc(C)c1N=C(N)N[N+](=O)[O-],96% (active)
10,CC(=O)NC1C(O[C@H]2CC[C@@]3(C)C(CC[C@]4(C)C3CC=C3C5CC(C)(C)CC[C@]5(C(=O)O)CCC34C)C2(C)C)OC(CO)C(O)C1O (stereo partly specified),98% (active)

# Same assay, conditions: S. cerevisiae rad50 strain growth inhibition; at 50.0 µM; hits give high values
row,SMILES,growth inhibition
1,CCC1=C(CC2NCCc3cc(OC)c(OC)cc32)CC2c3ccccc3CCN2C1 (stereo unspecified),-16.8%
2,Oc1c(Cl)c(Cl)cc(Cl)c1Cl,23.5%
3,O=[P+](O)O[P+](=O)O.O=[P+](O)O[P+](=O)O.O=[P+](O)O[P+](=O)O.O=[P+](O)O[P+](=O)O.[Cl][Pt].[Cl][Pt],-2.05%
4,COc1ccc2c(c1)CC(CN1CCC3(CC1)C(=O)NCN3c1ccccc1)O2 (stereo unspecified),76.7% (active)
5,CCOC(=O)C1(O)N=C(c2ccccc2)c2ccccc2-n2cccc21 (stereo unspecified),-21.4%
6,C[C@]12CC[C@H](O)C[C@H]1CC[C@@H]1[C@@H]2CC[C@]2(C)[C@@H](C3=CC(=O)OC3)CC[C@]12O,-3.9%
7,COc1ccc(C(=O)Cc2c(C(=O)c3ccccc3)c3ccccc3n2C(=O)c2ccccc2)cc1,-2.45%
8,COc1ccc2c3c1OC1C4(OC)CCC5(c6c(O)ccc(O)c64)C(C2)N(C)CCC315 (stereo unspecified),5.75%
9,O=C([O-])CC(=O)[O-].[NH-][C@@H]1CCCC[C@H]1[NH-].[Pt+4],-14.2%
10,CC(=O)OCC12CC(O)C(C)=CC1OC1C(O)C(OC(C)=O)C2(C)C12CO2 (stereo unspecified),91.8% (active)
11,O=C(CC(=O)c1ccccc1)c1ccccc1.O=C(CC(=O)c1ccccc1)c1ccccc1.O=C(CC(=O)c1ccccc1)c1ccccc1.[Al],19.7%
12,S=C=NCCc1ccccc1,72% (active)
13,O=P(CCP(=O)(c1ccccc1)c1ccccc1)(c1ccccc1)c1ccccc1.[Cl][Sn]([Cl])([c]1ccccc1)[c]1ccccc1,87.7% (active)
14,COc1cc(C2c3cc4c(cc3OC(NCCO)C2C)OCO4)cc(OC)c1O (stereo unspecified),6.1%
15,Oc1c(Cl)cc(Cl)cc1Cl.[Cu+2],99.7% (active)
16,COc1cc(C(c2c(O)c3ccccc3oc2=O)c2c(O)c3ccccc3oc2=O)cc(OC)c1OC,-2.1%
17,Cc1ccc(NC2=NCCS2)cc1Cl,3.05%
18,N#CS.[Ag],60.8%
19,COc1cccc(OC)c1CCN,-27.9%
20,Cc1cccc(C)c1N=C(N)N[N+](=O)[O-],89.5% (active)
21,CC(=O)NC1C(O[C@H]2CC[C@@]3(C)C(CC[C@]4(C)C3CC=C3C5CC(C)(C)CC[C@]5(C(=O)O)CCC34C)C2(C)C)OC(CO)C(O)C1O (stereo partly specified),91% (active)
